According to ChEMBL document CHEMBL3988442, “University of Dundee, Small-Polar-MMV Screening Library” (2021):

Legend:
[1] = molecular target: T1, Aspartate--tRNA(Asp/Asn) ligase (Mycobacterium tuberculosis (strain ATCC 25618 / H37Rv)) (UniProt P9WFW3); experiment: Assay for Asp RNA synthetase-1 from Mycobacterium tuberculosis; type: functional; parameters: scale not given: direction of the effect not stated beside the values; conditions: 30 µM; note: in the data most compounds retested in dose-response had high values
T1 sequence (whole entry): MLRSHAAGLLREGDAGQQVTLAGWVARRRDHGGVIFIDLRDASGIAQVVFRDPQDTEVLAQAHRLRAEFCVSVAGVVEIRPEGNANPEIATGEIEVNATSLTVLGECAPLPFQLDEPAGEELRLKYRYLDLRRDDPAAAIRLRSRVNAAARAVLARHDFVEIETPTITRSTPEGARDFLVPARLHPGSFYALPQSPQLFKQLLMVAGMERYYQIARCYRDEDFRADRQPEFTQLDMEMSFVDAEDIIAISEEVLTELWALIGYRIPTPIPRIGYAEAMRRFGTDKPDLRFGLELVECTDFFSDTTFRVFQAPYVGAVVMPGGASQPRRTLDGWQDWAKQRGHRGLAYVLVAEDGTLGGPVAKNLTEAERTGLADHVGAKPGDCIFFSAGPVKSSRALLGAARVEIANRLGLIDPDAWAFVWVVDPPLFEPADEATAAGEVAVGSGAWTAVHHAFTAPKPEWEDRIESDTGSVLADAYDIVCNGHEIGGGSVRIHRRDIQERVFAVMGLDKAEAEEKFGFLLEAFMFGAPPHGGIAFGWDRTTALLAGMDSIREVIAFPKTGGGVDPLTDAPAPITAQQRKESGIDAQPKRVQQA

[2] = molecular target: Shiga toxin 2 (Escherichia coli O157:H7) (UniProt P09385+P09386); experiment: E. coli 0.157:H7 Shiga Toxin SOP - stx2 screening assay; type: functional; parameters: scale not given: direction of the effect not stated beside the values; conditions: 30 µM

Row | Structure (SMILES) | Percent Effect [1] | Percent Effect [2]
1 | CN(CC1COc2ccccc2O1)C(=O)NCCCn1ccnc1 (centres undefined) | -0.767% | 11.4%
2 | Cc1cc(NC(=O)NCCc2cccs2)n(C)n1 | 1.39% | -38.4%
3 | Cc1cccc(CC(=O)NCCCOC(C)C)c1 | -4.16% | -10.2%
4 | CN1CC(=O)N(c2ccccc2)CC12CCN(Cc1nccs1)C2 (centres undefined) | 4.78% | -21.2%
5 | CC(C)c1cc(N2CCN(c3ccc(O)cc3)CC2)n2nccc2n1 | -1.38% | 15%
6 | CC(=O)Nc1nc(C(=O)NC(C)c2ccc(F)cc2)cs1 (centres undefined) | -3.46% | 26.2%
7 | CCN(C(=O)COC)C(c1cccnc1)c1ccc2c(c1)CCO2 (centres undefined) | 2.07% | -29.4%
8 | NC(=O)Cn1cc(NC(=O)N2CCCC2)cn1 | -2.12% | -31.6%
9 | Cc1cc(C)n(C2CN(CC(=O)NC3CCOCC3)C2)n1 | -1.88% | -2.98%
10 | NC[C@H]1CC[C@H](C(NC(=O)c2cccc(F)c2)c2ccccn2)CC1 (some centres undefined) | -0.28% | -71.9%
11 | CN(c1ccncn1)C1CC2(CCN(C(=O)c3ccsc3)C2)C1 (centres undefined) | -8.13% | -32.2%
12 | CN(C)C(=O)N1C[C@@H]2CC[C@H](C1)N(Cc1ccc3nsnc3c1)C2 | 6.27% | -56.9%
13 | CS(=O)(=O)NCCCN1CCCC1c1ccccc1 (centres undefined) | 2.4% | 10%
14 | Cc1cnn(CCNCc2ccccc2OCc2cccnc2)c1 | 4.5% | -8.49%
15 | CO[C@@H]1CC[C@H]2[C@H]1OCCN2C(=O)C1=CCCC1 | 3.45% | -25.5%
16 | Cc1cnc2n(c1=O)C(CC(=O)NCc1cc(-c3cccs3)on1)CS2 (centres undefined) | 1.62% | -30.9%
17 | Cn1ccc(C(=O)N2CCN(c3cc(C#N)ccn3)CC2)cc1=O | 3.75% | 1.09%
18 | CCOc1ccnc(N2CCN(C(=O)c3cccnc3O)CC2)n1 | -5.14% | 6.95%
19 | CC(C)c1noc(CCC(=O)NC(C)c2nnc3n2CCCCC3)n1 (centres undefined) | 0.353% | -13.7%
20 | CNS(=O)(=O)c1cccc(CNc2cc(C(F)(F)F)ccn2)c1 | -2.24% | 27.2%
21 | CC(C)n1cc(CN2CCCN(C(=O)c3nccnc3N)CC2)cn1 | 6.6% | -11.2%
22 | O=C(CSC1CCc2ccccc2NC1=O)NCCO (centres undefined) | 0.805% | -11.3%
23 | Cc1csc(N2CCN(C(=O)CCc3nccs3)CC2)n1 | 2.49% | 7.79%
24 | CC(Nc1cccc(CN2CCOC2=O)c1)C(=O)NC(N)=O (centres undefined) | -3.68% | -7.19%
25 | COC(=O)c1ccc(N2CCN(C(=O)c3ccncc3)C(C)C2)cc1 (centres undefined) | -2.26% | -11.4%
26 | Cc1ccc(Cc2cnc(NC(=O)C3CNC(=O)N3)s2)cc1F (centres undefined) | -6.24% | -17.9%

Row | Structure (SMILES) | Percent Effect [1] | Percent Effect [2]
27 | Cc1nc(-c2ccsc2)ccc1C(=O)NCCC(=O)N1CCCC1 | 0.0333% | -18.4%
28 | CCc1nnc2n1CCN(C(=O)c1cc3ccc(F)cc3nc1C)C2 | 1.79% | 8.5%
29 | CCOc1ccc(CN(C)C(=O)NC(C)c2nncn2C)cc1 (centres undefined) | 0.975% | -14.2%
30 | O=C(CCc1ccsc1)NCC1CCN(c2ccccc2)C1 (centres undefined) | 0.529% | -12.3%
31 | Cc1oncc1C(=O)N1CCC2(C1)CN(c1cccnc1)C(=O)CN2C (centres undefined) | -6.17% | -13.7%
32 | O=C(c1cc(F)ccc1F)C1CCN(C(=O)c2ccccn2)CC1 | -3.52% | 18.1%
33 | CCN(CC)CCNC(=O)c1cnc(C(C)(C)C)s1 | -0.45% | 17.4%
34 | O=C(c1cccc(CNS(=O)(=O)c2ccccc2F)c1)N1CCCC1 | 5.13% | 22.1%
35 | Cc1nc(CN2CCN(C(=O)c3ccn(C)c(=O)c3)CC2)cs1 | 4.03% | -43.8%
36 | CC(=O)N(C)c1nc(CN2CCOC(Cn3cc(C)cn3)C2)cs1 (centres undefined) | -3.86% | -9.15%
37 | Cc1noc(C)c1C(=O)NCc1ccnc(OCC(F)(F)F)c1 | -0.189% | 10.8%
38 | CCc1ccc(C(=O)NC2CCN(c3cnn(C)c3)C2=O)o1 (centres undefined) | 3.57% | -7.19%
39 | Cc1cccc(CN2C(=O)CO[C@@H]3CN(CCO)C[C@H]32)c1 | -4.77% | 2.07%
40 | Cn1cc(C2CCCN2CCCc2nc(-c3cccs3)no2)cn1 (centres undefined) | 0.756% | 6.08%
41 | CO[C@H]1CN(Cc2cccc(C#N)c2)[C@@H]2COC[C@H]12 | 4.8% | -22.2%
42 | Cc1nc(C2CCCN(C(=O)c3cccc4c3OCO4)C2)no1 (centres undefined) | 5.25% | -12.6%
43 | CCNC(=O)CN1CCCN(C(=O)C2CCCc3[nH]ncc32)CC1 (centres undefined) | -3.09% | -2%
44 | COc1ccccc1OCC(=O)NS(=O)(=O)c1ccc(Br)s1 | 2.43% | -0.0881%
45 | CCc1ccc(OCC(O)CN2CCC(O)CC2)cc1 (centres undefined) | 3.31% | 16.1%
46 | CC(C(=O)Nc1ccc(N2CCCC2)nc1)n1ccnc1 (centres undefined) | 1.62% | -37.2%
47 | CCOCCCNC(=O)c1cn(CC)nc1C | -4.5% | -51.1%
48 | COCCOc1ccc(NC(=O)C2CC(=O)N(C)C2)cn1 (centres undefined) | 3.77% | -88.5%
49 | Cc1noc(CN(Cc2ccc3c(c2)OCO3)C2CCCC2)n1 | 1.87% | 30.6%
50 | CCc1ncc(CN(C)C(=O)Nc2cccnc2N2CCCC2)s1 | 2.75% | -14.5%
51 | CNc1nc(C(=O)N2CCCC(c3nccn3CC3CCC3)C2)cs1 (centres undefined) | 10.9% | 2.21%
52 | CCc1nnc2n1CCN(C(=O)c1ccc(-c3ccco3)nc1C)C2 | -3.2% | -27.7%

Row | Structure (SMILES) | Percent Effect [1] | Percent Effect [2]
53 | O=C(O)c1cc(S(=O)(=O)Nc2cc(F)ccc2F)cc2c1OCCO2 | -2.5% | 31.1%
54 | CC(C)NC(=O)CS(=O)(=O)Cc1cc(Cl)c2c(c1)OCCO2 | -0.2% | -1.92%
55 | CCCNC(=O)c1cc2c(c3ccccc3n2C)n1C(=O)N(C)C | 2.3% | -2.9%
56 | COc1c(C)cnc(CN2CCC(N(C)C(C)C(N)=O)CC2)c1C (centres undefined) | -3.49% | -5%
57 | Cc1cc(C(=O)N[C@@H]2CCNC[C@H]2O)ccc1Cl | 2.13% | 14.6%
58 | CCN1CCN(c2ncc(-c3cc(C)no3)c(-c3ccc(C)s3)n2)CC1 | 2.72% | 2.82%
59 | CCN1CCCC1CN(CCN(C)C)S(=O)(=O)c1ccc(C#N)cc1 (centres undefined) | -3.16% | -8.05%
60 | Cc1ccc(CN2CCC(F)(F)C3(CCN(c4cnccn4)C3)C2)o1 (centres undefined) | 5.56% | -6.62%
61 | COc1cccc(CN(C)C(=O)Nc2ccc3c(c2)OCCO3)c1 | 16.5% | -9.02%
62 | CCn1cnnc1CNC(=O)c1cc(Cl)ccc1OC | 0.48% | -24.3%
63 | Cc1ccc(CCC(=O)N2CCCC(n3cncn3)C2)c(C)c1 (centres undefined) | -4.98% | 10.1%
64 | O=C(NCCN1CCCCCC1=O)c1ccn(-c2ccc(F)cc2)n1 | 3.8% | 14.8%
65 | Cc1occc1C(=O)NCc1ccc(N2CCCC(C(N)=O)C2)cc1 (centres undefined) | 1.75% | -14.7%
66 | Cc1nc(N2CC[C@@H](NC(=O)c3cnccn3)[C@H](O)C2)c2ccsc2n1 | -1.04% | -6.15%
67 | Cc1nccc(CN2CC[C@H](Oc3cccc(F)c3)[C@@](C)(O)C2)n1 | -0.368% | -25.4%
68 | CCc1n[nH]c(C2CN(C(=O)c3cnc[nH]3)CCO2)n1 (centres undefined) | -1.76% | 27.7%
69 | C[C@]1(O)CCN(Cc2cncs2)C[C@@H]1Oc1cccc(F)c1 | -1.46% | 35.4%
70 | OCCn1cc(CN2CCN(CCOc3ccccc3)CC2)cn1 | 0.728% | 13.3%
71 | Cc1noc(C2CCCN(C(=O)c3ccc(Br)o3)C2)n1 (centres undefined) | -2.54% | -8.47%
72 | CNc1nc(CNC(=O)Nc2cccc(-c3nnco3)c2)cs1 | 2.65% | -22.3%
73 | O=C(c1cnc(-c2cccs2)s1)N1CCCN2CCCC2C1 (centres undefined) | 8.86% | 1.08%
74 | COc1cccc(CN2CCOC(Cn3nc(C)cc3C)C2)c1 (centres undefined) | 1.48% | -0.88%
75 | Cc1ccsc1C(=O)N1CC(C(=O)NCC2CC2)C2(CCOCC2)C1 (centres undefined) | 8.9% | -7.68%
76 | O=C([C@H]1C[C@@H]2CCN(C3CCOCC3)C[C@@H]2O1)N1CCOCC1 | 1.17% | -10.3%
77 | CCCOCC(=O)NC1CCc2nc(C)cn2C1 (centres undefined) | 1.62% | 7.61%
78 | Cc1ccccc1C(=O)Nc1cnn(CC(=O)NC2CCCC2)c1 | 2.07% | -6.1%

Row | Structure (SMILES) | Percent Effect [1] | Percent Effect [2]
79 | CN(c1cccnn1)C1CCN(C(=O)c2ccc3c(c2)COC3)CC1 | -2.64% | 13.1%
80 | Cc1ccoc1C(=O)N1CC[C@H]2OCC[C@@]2(COCc2ccncc2)C1 | 3.13% | -14.8%
81 | COc1cccc(OCCNCc2c(C)nn(C)c2N(C)C)c1 | -1.97% | 19.6%
82 | COCCCN1CCc2cncnc2C1 | 10.5% | -35.2%
83 | COc1c(CNC2CCc3cc(F)ccc32)c(C)nn1C (centres undefined) | -5.95% | 7.74%
84 | CC[C@H](C)[C@H](NC(=O)c1ccccc1-n1cnnn1)C(=O)OC | 3.95% | -29.9%
85 | c1ccc(OCC2CC3(CCN(c4ncccn4)CC3)CO2)nc1 (centres undefined) | 4.62% | -0.916%
86 | CC(c1nc(C2CC2)no1)N1CCN(Cc2ccccc2F)CC1 (centres undefined) | -7.52% | 8.03%
87 | COc1ccc(-c2nnc(SC(C)C(=O)NCC(C)C)[nH]2)c(OC)c1 (centres undefined) | 7.67% | 8.94%
88 | COC1CCN(C(=O)CCc2c(C)nc3ccnn3c2C)CC1 | -6.77% | 21%
89 | COCCOc1ccc(NC(=O)N(C)Cc2ccsc2)cn1 | 0.514% | -8.11%
90 | Cc1ccc(CC2CCCN2CC(=O)NCc2cccnc2)cc1 (centres undefined) | 0.509% | 16.7%
91 | CC(C)OCCOCc1cccc(NC(=O)NCc2ccncc2)c1 | 13% | -69.6%
92 | Clc1snnc1CN1CCCCC1Cn1cncn1 (centres undefined) | -1.89% | -12%
93 | COc1c(C2CCCN2C(=O)c2c[nH]c3ncccc23)c(C)nn1C (centres undefined) | -1.25% | -20.6%
94 | O=C(NCC(O)c1cccc(F)c1)c1cccnc1O (centres undefined) | -2.85% | -19%
95 | COCCN1CCC(CNC(=O)C2(c3cc(C)cc(C)c3)CCC2)C1 (centres undefined) | -0.337% | 20.8%
96 | CCO[C@@H]1CO[C@@]2(CCCN(C(=O)c3ccc(OC)c(F)c3)C2)C1 | 2.11% | -23.8%
97 | Cn1cc(CN2CCCC23CCN(C(=O)c2cccn2C)CC3)cn1 | -4.47% | -10.8%
98 | Cc1cc(NC(=O)NCCc2ccsc2)n(C)n1 | -9.16% | -21.1%
99 | NC(=O)c1ccc2c(c1)nc1n2CCN(Cc2ccccc2)C1 | 3.29% | -9.11%
100 | CCc1nc(C2CCCN2C(=O)C2=COCC2)no1 (centres undefined) | -0.485% | -3.44%
101 | CCOc1ncccc1NC(=O)NC1CCN(S(C)(=O)=O)CC1 | 5.32% | -16.8%
102 | c1nc(CCC2CCCN2)cc(N2CCCOCC2)n1 (centres undefined) | -5.88% | -10.1%
